Laboratory results published in PubChem BioAssay.

test: 75Q-TubH aggregate inhibition, S. cerevisiae, yeast (AID 1616); settings: S. cerevisiae 75Q-TubH polyglutamine aggregation suppression; stronger effect = higher value

SMILES	aggregation suppression score
C1CCN2C[C@@H]3CC(CN4CCCC[C@@H]34)[C@H]2C1	1.48
CC(Oc1ccccc1)C(=O)NC1C(=O)N2C(C(=O)O)C(C)(C)S[C@H]12 (stereo partly drawn)	1.04
CC(NC(=O)C(NC(=O)OCc1ccccc1)C(C)C)C(=O)NC(CC(=O)O)C(=O)OC(F)F (stereo not drawn)	1.2
CC[C@@H](C(=O)C(C)[C@@H](O)[C@H](C)CCc1ccc(C)c(O)c1C(=O)O)C1OC(CC)(C2CC[C@](O)(CC)[C@H](C)O2)C[C@@H]1C (stereo partly drawn)	0.948
C[C@]12CCC3c4ccc(OC(=O)CCC(=O)O)cc4CCC3C1CCC2=O (stereo partly drawn)	0.711
CCC[C@@H]1C[C@@H](C(=O)NC(C(C)Cl)C2O[C@H](SC)[C@H](O)[C@@H](O)[C@H]2O)N(C)C1 (stereo partly drawn)	1.42
CC[C@@]1(O)C[C@H](OC2CC(N(C)C)C(OC3CC(O)C(OC4CCC(=O)C(C)O4)C(C)O3)C(C)O2)c2c(cc3c(c2O)C(=O)c2c(O)cccc2C3=O)[C@H]1C(=O)OC (stereo partly drawn)	0.557
O=c1c(O)cc2c(O)oc3c(=O)c(O)cc4c3c2c1CC=4O	0.786
CC(=O)N[C@@H](Cc1c[nH]c2ccccc12)C(N)=O	1.53
C=C1C(=O)OC2C1CCC1(C)CCC=C(C)C21 (stereo not drawn)	0.322
O=c1cc(-c2ccccc2)oc2cc(O)c(O)cc12	0.852
CCCCC(=O)OC1(C(=O)CO)C(C)CC2C3CCC4=CC(=O)C=CC4(C)[C@@]3(F)[C@@H](O)CC21C (stereo partly drawn)	1.32
CN[C@@H]1[C@H](O)[C@H](NC)[C@H]2O[C@@]3(O)C(=O)C[C@@H](C)O[C@H]3OC2[C@H]1O (stereo partly drawn)	1.36
